Activity calls are given as the source filed them. No rule for the calls is given here.

Chain of Pantothenate synthetase (Mycobacterium tuberculosis (strain ATCC 25618 / H37Rv)) (P9WIL5 whole entry, looked up): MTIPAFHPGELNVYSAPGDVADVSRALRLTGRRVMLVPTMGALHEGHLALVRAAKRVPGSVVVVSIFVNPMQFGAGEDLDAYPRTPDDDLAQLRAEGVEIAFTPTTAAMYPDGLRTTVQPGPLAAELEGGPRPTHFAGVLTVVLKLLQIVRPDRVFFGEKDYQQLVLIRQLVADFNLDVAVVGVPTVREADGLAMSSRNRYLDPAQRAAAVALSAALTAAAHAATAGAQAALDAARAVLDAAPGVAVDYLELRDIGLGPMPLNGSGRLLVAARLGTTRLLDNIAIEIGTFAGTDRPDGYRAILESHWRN

The experiment concerns the target Pantothenate synthetase (Mycobacterium tuberculosis (strain ATCC 25618 / H37Rv)) (UniProt P9WIL5). The experiment is described as follows: Recombinant Mtb pantothenate synthetase (PanC) inhibitors, coupled enzyme, confirmatory (AID 375).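 Also: 0% = full reaction with vehicle and 100% = no enzyme background.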 The settings on record: coupled enzyme assay; at 10 µM, stronger effect = higher value.
By inhibition is commonly meant how much of the control response was suppressed. As for `COc1ccccc1N1CCN(CCCNC(=O)Nc2ccccc2)CC1`, the inhibition is 10% (inactive).

For the compound `CC1(C)CC(=O)C=C(NCCN2CCN(C(=O)Nc3ccccc3)CC2)C1`, the inhibition was 5% (inactive). With `O=C(NCCCn1ccnc1)c1cnn2c1NC(c1ccccc1)CC2C(F)(F)F` (stereo not given), the inhibition was 2% (inactive). Consider `Cc1cc(=O)n(C)c(=O)n1CCCCCN1CCCC1`, for which the inhibition is 0% (inactive).

Regarding `CCOC(=O)C1=C(C)Nc2nnnn2C1c1ccc(OC)c(Br)c1` (stereo not given), the inhibition is 1% (inactive). The value for `O=C(Nc1cccc(O)c1)c1ccccc1` was 0% (inactive). As to `CCOC(=O)CN1C(=O)C2(OCCCO2)c2ccccc21`, the inhibition is 1% (inactive). The value for `Cc1c(NC(=O)c2ccc(=O)oc2)c(=O)n(-c2ccccc2)n1C` was 6% (inactive). The value for `CCOc1ccc(C(CC(=O)O)NC(=O)c2ccco2)cc1OC` (stereo not given) was 2% (inactive); that for `COc1ccc(C(=O)COC(=O)CCn2nnc(-c3cccs3)n2)cc1` was 0% (inactive). The figure for `Cc1ncoc1C(=O)Nc1cccc(Cl)c1C` is 1% (inactive). With `COc1ccc(N2C(=O)C3C4C=CC(C4)C3C2=O)nn1` (stereo not given), the inhibition was 8% (inactive). Take `CCCS(=O)(=O)N1CCC(C(=O)NCCN2CCCC2)CC1`: the inhibition was 0% (inactive).

`COc1ccc(S(=O)(=O)N2CCSC2c2ccccc2)cc1` (stereo not given): the inhibition is 1% (inactive). The value for `CC(=O)c1c(O)cc(C)n(Nc2nc(C)cc(C)n2)c1=O` was 0% (inactive); that for `CCOC(=O)c1c(C)n(C)c2ccc(OC)c(NC(=O)CCN3CCSCC3)c12` was 2% (inactive).

Turning to `CCN(CCCNC(=O)COc1cc(=O)n(CC)c2ccccc12)c1ccccc1`, the inhibition was 0% (inactive). In the case of `CCCCOc1ccc(C(=O)Nn2cnnc2)cc1`, the inhibition is 1% (inactive). The value for `CC(=O)c1cccc(NC(=O)N2CCCc3ccccc32)c1` was 1% (inactive); that for `c1ccc(-n2ncc3c(NCc4cccs4)ncnc32)cc1` was 0% (inactive); that for `O=C(CN1CCSCC1)N1CCc2[nH]c3ccc(Br)cc3c2C1` was 0% (inactive). The figure for `O=C(CSc1ccc(Cl)cc1)OCc1nnc(-c2ccccc2)o1` is 1% (inactive); for `CCc1nnc(NC(=O)CCC(=O)Nc2ccccc2)s1` it is 4% (inactive); for `C=CCn1c(SCC2=C(C(=O)OCC)C(C)NC(=O)N2)nnc1C1CCCCC1` (stereo not given) it is 0% (inactive). The value for `COC(=O)c1ccc2c(c1)nc(C)n2CCO` was 0% (inactive); that for `CCOC(=O)Cn1ncc(-c2ccccc2)c1N` was 6% (inactive). Take `O=C(O)c1cc(-c2ccccc2)nc2ccccc12`: the inhibition is 3% (inactive). The figure for `O=C(CCN1C(=O)C2C3C=CC(C3)C2C1=O)N1CCN(c2ccccc2Cl)CC1` (stereo not given) is 3% (inactive); for `N#Cc1c(N)c(C(=O)c2ccccc2)n2c1CCCC2` it is 6% (inactive).

With `CC1(C)Cc2c(C#N)c(SCCC#N)nc(N3CCOCC3)c2CS1`, the inhibition was 0% (inactive). The figure for `CCOc1ccc(N2CC(C(=O)Nc3cccc(C)c3C)CC2=O)cc1` (stereo not given) is 0% (inactive). The value for `CCOC(=O)C(C#N)C(c1cccnc1)c1c(C)[nH][nH]c1=O` (stereo not given) was 3% (inactive). Turning to `COc1cc2c(cc1OC)CN(CC(=O)Nc1cccc(C)c1)CC2`, the inhibition was 11% (inactive). The figure for `COCCn1cc(C(=O)c2ccccc2OCC(=O)Nc2cc(C)on2)cc(C#N)c1=O` is 0% (inactive). The value for `O=C(NO)c1ccccc1O` was 0% (inactive); that for `c1ccc(-c2nnc(SCc3nc4ccccc4[nH]3)o2)cc1` was 0% (inactive). The value for `O=C(Nc1ccc(-c2nc3ncccc3o2)cc1)c1ccc(Br)o1` was 15% (inactive); that for `c1ccc2c(c1)C(=Nn1cnnc1)c1ccccc1-2` was 0% (inactive); that for `COc1ccccc1OCC(O)COC(N)=O` (stereo not given) was 6% (inactive). Consider `C#CCOC(=O)C1C2C=CC(C2)C1C(=O)O` (stereo not given), for which the inhibition is 1% (inactive).
